Laboratory results from PubChem BioAssay (NCI).
The panel holds about 83,000 compounds, 20% with a hit somewhere; the sample as a whole holds those more often.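 Single-concentration screen, 48 h exposure, 96-well plates. Endpoint: percent growth. Below 10 = active.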 Activity calls are given as the source filed them.

Tests used:
Assay in all cases: NCI-60 one-dose screen, 48 h (100 = growth as untreated, 0 = no growth, -100 = all killed)
Settings in all cases: 10 µM unless noted
NCI-H23 lung = system: NCI-H23 lung
NCI-H226 lung = system: NCI-H226 lung
NCI-H322M lung = system: NCI-H322M lung
NCI-H460 lung = system: NCI-H460 lung
NCI-H522 lung = system: NCI-H522 lung
A549/ATCC NSCLC = system: A549/ATCC NSCLC
786-0 renal = system: 786-0 renal
COLO 205 colon = system: COLO 205 colon
DU-145 prostate = system: DU-145 prostate
K-562 leukemia = system: K-562 leukemia
MALME-3M melanoma = system: MALME-3M melanoma
MDA-MB-231 breast = system: MDA-MB-231 breast
RXF 393 renal = system: RXF 393 renal
SF-268 CNS = system: SF-268 CNS
SF-295 CNS = system: SF-295 CNS
SF-539 CNS = system: SF-539 CNS
UACC-257 melanoma = system: UACC-257 melanoma
M14 melanoma = system: M14 melanoma
HOP-62 NSCLC = system: HOP-62 NSCLC
HOP-92 NSCLC = system: HOP-92 NSCLC

Measured: growth

O=C(Cn1c(/C=C/c2ccccc2)nc2ccccc2c1=O)Nc1ccc(Cl)cc1
active: 786-0 renal -48.9% | MDA-MB-231 breast 4.32% | RXF 393 renal -8.9%
inactive: NCI-H23 lung 59.8% | NCI-H226 lung 30.2% | NCI-H322M lung 74.8% | NCI-H460 lung 38.7% | NCI-H522 lung 76.7% | A549/ATCC NSCLC 33.8% | COLO 205 colon 78.4% | DU-145 prostate 71.3% | K-562 leukemia 85.2% | MALME-3M melanoma 59.1% | SF-268 CNS 75.2% | SF-295 CNS 59.1% | SF-539 CNS 58.7% | UACC-257 melanoma 83.6% | M14 melanoma 81.7%

O=C1N/C(=N\c2nccs2)S/C1=C\C=C/c1ccccc1
active: A549/ATCC NSCLC -81.1% | UACC-257 melanoma 8.23% | M14 melanoma -21%
inactive: NCI-H23 lung 55.8% | NCI-H226 lung 81.5% | NCI-H322M lung 30.4% | HOP-62 NSCLC 43% | HOP-92 NSCLC 64% | NCI-H522 lung 19.8% | 786-0 renal 31% | COLO 205 colon 33.2% | DU-145 prostate 49.1% | MALME-3M melanoma 42.6% | MDA-MB-231 breast 51.6% | RXF 393 renal 88.6% | SF-268 CNS 39.2% | SF-295 CNS 21.9% | SF-539 CNS 13%

COc1cc(CNC(=O)/C=C/c2ccc3c(c2)OCO3)ccc1OCc1cn(-c2ccc([N+](=O)[O-])cc2)nn1
inactive: NCI-H23 lung 88.8% | NCI-H226 lung 60.6% | NCI-H322M lung 91.5% | NCI-H460 lung 94.6% | HOP-92 NSCLC 96.7% | NCI-H522 lung 84.9% | A549/ATCC NSCLC 91.6% | 786-0 renal 90.6% | COLO 205 colon 118% | DU-145 prostate 103% | K-562 leukemia 92.8% | MALME-3M melanoma 87.6% | RXF 393 renal 72.2% | SF-268 CNS 86.9% | SF-295 CNS 88% | SF-539 CNS 79.8% | UACC-257 melanoma 91.5% | M14 melanoma 92.9%

COc1ccc(NC(=O)c2sc3nc(C(C)C)ccc3c2N)cc1
inactive: NCI-H23 lung 75.3% | NCI-H226 lung 71.7% | NCI-H322M lung 69.5% | NCI-H460 lung 88% | HOP-92 NSCLC 61.4% | NCI-H522 lung 75.7% | A549/ATCC NSCLC 59.2% | 786-0 renal 97.5% | COLO 205 colon 113% | DU-145 prostate 78.9% | K-562 leukemia 50% | MALME-3M melanoma 83.4% | RXF 393 renal 89.2% | SF-268 CNS 99.7% | SF-295 CNS 72.3% | SF-539 CNS 84.1% | UACC-257 melanoma 88.7% | M14 melanoma 93.4%

COc1cc2c(c(OC)c1OC)C(=O)CC(c1cccc(NC(=O)[C@@H](N)CC(C)C)c1)O2 (stereo partly specified)
inactive: NCI-H23 lung 102% | NCI-H226 lung 94.3% | NCI-H322M lung 111% | NCI-H460 lung 106% | HOP-92 NSCLC 80.2% | NCI-H522 lung 90% | A549/ATCC NSCLC 93.1% | 786-0 renal 96.4% | COLO 205 colon 118% | DU-145 prostate 100% | K-562 leukemia 80.6% | MALME-3M melanoma 95.5% | MDA-MB-231 breast 99.9% | RXF 393 renal 101% | SF-268 CNS 95.1% | SF-295 CNS 101% | SF-539 CNS 97.3% | UACC-257 melanoma 94.1% | M14 melanoma 116%

CCCSc1nc(Nc2ccc(S(N)(=O)=O)cc2)c(C#N)c(-c2cc(OC)c(OC)c(OC)c2)n1
inactive: NCI-H23 lung 43.4% | NCI-H226 lung 32.7% | NCI-H322M lung 51.7% | NCI-H460 lung 16.5% | NCI-H522 lung 18.2% | A549/ATCC NSCLC 17.9% | 786-0 renal 41.5% | DU-145 prostate 26.2% | MDA-MB-231 breast 43.9% | SF-268 CNS 45.2% | SF-295 CNS 14.1% | SF-539 CNS 37% | UACC-257 melanoma 42% | M14 melanoma 18.3%
active: COLO 205 colon 8.62% | K-562 leukemia 2.89% | MALME-3M melanoma -2.83% | RXF 393 renal -2.49%

Cc1occc1C(=O)NN1C(=O)/C(=C/C=C/c2ccc([N+](=O)[O-])o2)SC1=S
inactive: NCI-H322M lung 66.8% | K-562 leukemia 11.2% | SF-295 CNS 47%
active: NCI-H23 lung -84.1% | NCI-H226 lung -18.3% | HOP-62 NSCLC -9.58% | NCI-H522 lung -91.5% | A549/ATCC NSCLC 6.62% | 786-0 renal -69.7% | COLO 205 colon -75.3% | DU-145 prostate -57.7% | MALME-3M melanoma -78.6% | MDA-MB-231 breast -89% | RXF 393 renal -88.1% | SF-268 CNS -64.3% | SF-539 CNS -99.4% | UACC-257 melanoma -44.5% | M14 melanoma -65.1%

COc1cc(C2CC(c3ccc(S(=O)(=O)NCCNc4nc(Nc5ccc(F)cc5)nc(N(C)C)n4)cc3)=Nc3c(N)nc(N)nc3N2)cc(OC)c1OC (stereo unspecified)
inactive: NCI-H23 lung 93.5% | NCI-H226 lung 91.4% | NCI-H322M lung 86.7% | NCI-H460 lung 84.5% | NCI-H522 lung 84.2% | A549/ATCC NSCLC 97.9% | 786-0 renal 75.3% | COLO 205 colon 104% | DU-145 prostate 103% | K-562 leukemia 47.2% | MALME-3M melanoma 84.4% | MDA-MB-231 breast 43.7% | RXF 393 renal 74% | SF-268 CNS 82.8% | SF-295 CNS 94% | SF-539 CNS 86% | UACC-257 melanoma 97.9% | M14 melanoma 101%

Cc1ccc(/C=C/c2n(Cc3ccc4ccccc4c3)c3ccccc3[n+]2Cc2ccc3ccccc3c2)cc1
active: NCI-H23 lung -92.4% | NCI-H226 lung -27.4% | NCI-H322M lung -98.4% | HOP-62 NSCLC -58.2% | NCI-H522 lung -82.5% | A549/ATCC NSCLC -53.4% | 786-0 renal -51.6% | COLO 205 colon -64.8% | DU-145 prostate -90.1% | K-562 leukemia -25.6% | MALME-3M melanoma -90.2% | MDA-MB-231 breast -47.3% | SF-268 CNS -65.1% | SF-295 CNS -98.5% | SF-539 CNS -96.5% | UACC-257 melanoma -71.5% | M14 melanoma -74.1%

O=C(/C=C/c1cccc(OCc2ccccc2)c1)c1nc2ccccc2[nH]1
inactive: NCI-H23 lung 63.7% | NCI-H322M lung 92.3% | NCI-H460 lung 63% | HOP-92 NSCLC 22.7% | NCI-H522 lung 72.8% | A549/ATCC NSCLC 39.1% | DU-145 prostate 55.9% | MALME-3M melanoma 90.9% | RXF 393 renal 20.4% | SF-268 CNS 62.3% | SF-295 CNS 69.9% | UACC-257 melanoma 70.1%
active: NCI-H226 lung 1.49% | 786-0 renal -60.7% | COLO 205 colon -31.7% | K-562 leukemia -8.72% | SF-539 CNS -56.5% | M14 melanoma 1.55%

COc1ccc2[nH]c(O)c(N=NC(=O)Cn3c(-c4ccccc4)nc4cc(C)ccc43)c2c1
active: 786-0 renal 4.55% | MALME-3M melanoma -48% | MDA-MB-231 breast -26.3% | RXF 393 renal -35.6% | SF-539 CNS -28.1% | M14 melanoma 9.19%
inactive: NCI-H23 lung 13.4% | NCI-H226 lung 11.7% | NCI-H322M lung 49.5% | HOP-62 NSCLC 47.9% | NCI-H522 lung 57% | A549/ATCC NSCLC 15.3% | COLO 205 colon 64.5% | DU-145 prostate 38.2% | K-562 leukemia 12.3% | SF-268 CNS 38.5% | SF-295 CNS 44.9% | UACC-257 melanoma 21.7%

CCCCCCn1c(O)c(N=Nc2nc(-c3cc4ccccc4oc3=O)cs2)c2ccccc21
inactive: NCI-H226 lung 67.8% | NCI-H322M lung 53.1% | HOP-62 NSCLC 39.9% | DU-145 prostate 10.1% | K-562 leukemia 29.8% | SF-268 CNS 11% | SF-295 CNS 47.8% | SF-539 CNS 56.1% | UACC-257 melanoma 46.3%
active: NCI-H23 lung -20.9% | NCI-H522 lung -21.8% | A549/ATCC NSCLC -16.6% | 786-0 renal -64.8% | COLO 205 colon 4.61% | MALME-3M melanoma -72.1% | MDA-MB-231 breast -65.6% | M14 melanoma -4.72%

CN(C)CCCNC(=O)c1cc(NC(=O)c2cc(NC(=O)c3ccc(C#Cc4ccccc4)cc3)cn2C)cn1C
active: NCI-H23 lung -42.7% | NCI-H226 lung 4.56% | NCI-H460 lung -28.9% | HOP-92 NSCLC -26% | NCI-H522 lung -95.3% | A549/ATCC NSCLC -14.8% | 786-0 renal -86.9% | COLO 205 colon -74.9% | K-562 leukemia -54.9% | MALME-3M melanoma -95.8% | MDA-MB-231 breast -68.8% | RXF 393 renal -37.7% | SF-295 CNS -91.8% | SF-539 CNS -84.1% | M14 melanoma -79.8%
inactive: NCI-H322M lung 38.9% | DU-145 prostate 18.2% | SF-268 CNS 18.1% | UACC-257 melanoma 43.8%

COc1ccc(C2(SCCNCc3cc(N(C)C)ccn3)c3ccccc3C=Cc3ccccc32)cc1
inactive: NCI-H23 lung 13.5% | NCI-H226 lung 50.6% | NCI-H322M lung 35.1% | A549/ATCC NSCLC 21.3% | 786-0 renal 23.5% | DU-145 prostate 18.1% | SF-268 CNS 28.2% | UACC-257 melanoma 41.1%
active: NCI-H460 lung -14% | HOP-92 NSCLC 0.307% | NCI-H522 lung -17.2% | COLO 205 colon -29.8% | K-562 leukemia 2.08% | MALME-3M melanoma -1.5% | MDA-MB-231 breast -29.2% | RXF 393 renal 8.16% | SF-295 CNS 1.44% | SF-539 CNS -67.7% | M14 melanoma -44.7%

CC12CC[C@@H]3[C@]4(C)COC(c5cn[nH]c5-c5ccc(Br)cc5)O[C@@H]4CC[C@@]3(C)[C@@H]1CC(C1=CCOC1=O)O2 (stereo partly specified)
inactive: NCI-H23 lung 57.3% | NCI-H226 lung 59.7% | NCI-H322M lung 66.1% | HOP-62 NSCLC 79.5% | NCI-H522 lung 37.4% | A549/ATCC NSCLC 35.5% | 786-0 renal 62.3% | COLO 205 colon 39% | DU-145 prostate 69.5% | K-562 leukemia 19.4% | MALME-3M melanoma 70.2% | MDA-MB-231 breast 66% | RXF 393 renal 37% | SF-268 CNS 50.1% | SF-295 CNS 48.7% | SF-539 CNS 69.9% | UACC-257 melanoma 55.2% | M14 melanoma 38.8%
